Test results from PubChem BioAssay (Tox21).
Records with an inconclusive call do not appear. Unmarked numbers belong to inactive results. Calls of active or inactive are those of the source. Calls follow the shape of the dose curve; as a rule, active = well fitted curve in the direction sought with a large enough effect in the signal ratio in the repeat runs (not every such curve was filed as active); inconclusive = weak or mixed curves, or effect the other way; inactive = no such curve, though single readings can be large or run the other way; the % refers to the signal ratio.

Target: Estrogen receptor (Homo sapiens) (UniProt P03372)
Assay: qHTS assay to identify small molecule antagonists of the estrogen receptor alpha (ER-alpha) signaling pathway (AID 743069)
Conditions: HEK293 ER-alpha-UAS-bla, beta-lactamase ratio, antagonist mode; series mostly up to 69.4 µM; activity, negative = inhibition: at the top concentration
Description: National Center for Advancing Translational Sciences [NCATS]
NIH Chemical Genomics Center [NCGC]
U.S. Environmental Protection Agency [EPA]
National Institutes of Environmental Health Sciences [NIEHS]
National Toxicology Program [NTP]
U.S. Food and Drug Administration [FDA]
Estrogen receptor (ER), a nuclear hormone receptor, plays an important role in development, metabolic homeostasis and reproduction. Two subtypes of ER, ER-alpha and ER-beta have similar expression patterns with some uniqueness in both types. Endocrine disrupting chemicals (EDCs) and their interactions with steroid hormone receptors like ER causes disruption of normal endocrine function. To identify the compounds that inhibit ER signaling, an ER-alpha-UAS-bla GripTiteTM cell line (Invitrogen, Carlsbad, CA, USA) containing a beta-lactamase reporter gene under the control of an Upstream Activator Sequence (UAS) stably integrated into HEK293 cells was used to screen the Tox21 10K compound library.
Tox21 Assay Protocol Summary:
ER-alpha-bla cells were cultured in assay medium containing 2% charcoal stripped FBS overnight in the culture flasks before the assay was performed. The cells were dispensed at 5,000 cells/5 uL of assay medium per well into black wall/clear-bottom 1536-well plates using a Multidrop Combi (ThermoFisher Scientific, Waltham, MA) dispenser. After the assay plates were incubated at a 37C and 5% CO2 for 4 hr, 23 nL of compounds dissolved in DMSO, positive controls or DMSO only was transferred to the assay plate by a Pintool station (Kalypsys, San Diego, CA), followed by addition of 1 uL of 17beta-estradiol in assay medium using a Flying Reagent Dispenser (Aurora Discovery, San Diego, CA). The plates were incubated at 37C and 5% CO2 for 18 hr. Then 1 uL of LiveBLAzerTM B/G FRET substrate was added using a Flying Reagent Dispenser, the plates were incubated at room temperature for 2 hours, and fluorescence intensity was measured by an Envision plate reader (PerkinElmer, Shelton, CT).
% is scaled to controls: 0 for no effect and ±100 for the full control effect.

Sequence of Estrogen receptor (Homo sapiens) (P03372 whole entry, looked up): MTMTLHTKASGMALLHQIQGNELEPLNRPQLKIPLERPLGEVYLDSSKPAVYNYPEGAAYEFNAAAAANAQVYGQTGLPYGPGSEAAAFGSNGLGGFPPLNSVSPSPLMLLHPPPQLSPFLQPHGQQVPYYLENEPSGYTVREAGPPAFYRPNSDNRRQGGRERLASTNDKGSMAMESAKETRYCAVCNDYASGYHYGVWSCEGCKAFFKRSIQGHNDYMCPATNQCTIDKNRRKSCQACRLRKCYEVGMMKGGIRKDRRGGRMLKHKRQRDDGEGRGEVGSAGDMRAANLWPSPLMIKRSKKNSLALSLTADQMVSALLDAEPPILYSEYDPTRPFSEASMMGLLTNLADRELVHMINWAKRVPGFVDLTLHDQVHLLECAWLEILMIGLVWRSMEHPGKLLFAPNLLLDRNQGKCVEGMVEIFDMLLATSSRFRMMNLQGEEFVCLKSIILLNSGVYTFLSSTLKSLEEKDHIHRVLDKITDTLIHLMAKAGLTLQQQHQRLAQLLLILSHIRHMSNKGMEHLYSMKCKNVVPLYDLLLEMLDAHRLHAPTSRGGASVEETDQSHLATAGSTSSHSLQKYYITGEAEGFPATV

Going from `CC(C)(C)OC(=O)c1cccc(N)c1` to `CC(=O)c1cnccn1`, the “activity, negative = inhibition” value rises from 0.195% [at 79.1 µM] to 25.6% [at 79.1 µM].

First: CCN1C=CN(C)C1C (stereo not given)
Second: CC(C)=CCC/C(C)=C/C#N
The “activity, negative = inhibition” value of the first is lower: -4.93% [at 79.1 µM] for the first, 24.1% [at 79.1 µM] for the second.

First: CC(C)(N)C#N
Second: CC(C)(CCC(=O)O)C(=O)O
The “activity, negative = inhibition” value of the first is lower: 2.55% [at 79.1 µM] for the first, 7.7% [at 79.1 µM] for the second.

Going from `O=S(=O)(O)c1cccc(S(=O)(=O)O)c1` to `CC(=O)NC(=O)c1ccccc1O`, the “activity, negative = inhibition” value falls from 24.8% to 10.3%.

Going from `CCN(CC#N)c1cccc(C)c1` to `CC(C)(C)C(=O)c1ccccc1`, the “activity, negative = inhibition” value rises from -6.78% to -1.35%.

First: C[C@H]1C[C@H]2[C@@H]3CCC4=CC(=O)C=C[C@]4(C)[C@H]3C(=O)C[C@]2(C)[C@@]1(O)C(=O)CO
Second: CC(=O)O[C@@]12CO[C@@H]1C[C@H](O)[C@@]1(C)C(=O)[C@H](O)C3=C(C)[C@@H](OC(=O)[C@H](O)[C@@H](NC(=O)OC(C)(C)C)c4ccccc4)C[C@@](O)([C@@H](OC(=O)c4ccccc4)[C@H]21)C3(C)C
The “activity, negative = inhibition” value of the first is higher: -6.76% for the first, -18.2% for the second.

Going from `CN(C)C(=O)Oc1ccc[n+](C)c1` to `CCC(C(=O)NC(=O)NC(C)=O)c1ccccc1` (stereo not given), the “activity, negative = inhibition” value falls from 9% to -21.3%.

Going from `Cc1ncc(COP(=O)(O)O)c(C=O)c1O` to `CCOC(=O)OC(C)OC1=C(C(=O)Nc2ccccn2)N(C)S(=O)(=O)c2ccccc21` (stereo not given), the “activity, negative = inhibition” value falls from 7.6% to -18.5%.

First: CC(C)(C)c1ccc(-c2ccc(C(C)(C)C)cc2)cc1
Second: O=C(O)Cc1csc(-c2ccc(Cl)cc2)n1
The “activity, negative = inhibition” value of the first is lower: 2.73% for the first, 3.59% for the second.

Compared with `COc1ccc2cc1Oc1cc3c(cc1OC)CC[N+](C)(C)[C@H]3Cc1ccc(cc1)Oc1c(OC)c(OC)cc3c1[C@@H](C2)[N+](C)(C)CC3`, `CCCCc1ccc2c(n1)[C@@H](c1ccc(OC)cc1C[C@H](C)C(=O)O)[C@H](C(=O)O)[C@H]2c1ccc2c(c1)OCO2` is lower in “activity, negative = inhibition” value: 6.3% for the first, 3.81% for the second.

First: O=[N+]([O-])c1ccc(/C=N\O)o1
Second: CNC(=O)Nc1ccc(Cl)c(Cl)c1
The “activity, negative = inhibition” value of the first is lower: 4.54% for the first, 9.14% for the second.

Going from `CC(=O)N1C[C@H](O)C[C@H]1C(=O)O` to `N[C@@H](CCC(=O)O)C(=O)O`, the “activity, negative = inhibition” value falls from 13.7% to 11.3%.

Going from `C=CCOCC(O)CO` (stereo not given) to `CCCCOC(=O)CCC(C)=O`, the “activity, negative = inhibition” value falls from 17.2% to 11%.

First: CN(C)CCN(C)CCN(C)C
Second: CCCC[N+](C)(CCCC)CCCC
The “activity, negative = inhibition” value of the first is lower: -32.8% for the first, -17.4% for the second.

First: c1coc(CNc2ncnc3nc[nH]c23)c1
Second: Clc1cc(Cl)cc(Cl)c1
The “activity, negative = inhibition” value of the first is lower: -18.6% for the first, 8.15% for the second.

Compared with `CC(CO)(CO)[N+](=O)[O-]`, `CCN[C@H]1C[C@H](C)S(=O)(=O)c2sc(S(N)(=O)=O)cc21` is lower in “activity, negative = inhibition” value: 11% for the first, 2.1% for the second.

With `CC/C=C\CCOC(C)OCC` (stereo not given) the “activity, negative = inhibition” value was 12.1%.

For `CN1[C@@H]2CC[C@H]1CC(OC(=O)C(O)c1ccccc1)C2` (stereo not given in full), the Potency was “inactive”.
`O=C(CO)[C@@H](O)[C@H](O)[C@H](O)CO` was tested, and the Potency was “inactive”.
`CN1CC(=O)N/C1=N/C(=O)Nc1cccc(Cl)c1` was tested, and the Potency was “inactive”.
With `CC[C@H]1OC(=O)[C@H](C)[C@@H](O[C@H]2C[C@@](C)(OC)[C@@H](O)[C@H](C)O2)[C@H](C)[C@@H](O[C@@H]2O[C@H](C)C[C@H](N(C)C)[C@H]2O)[C@](C)(OC)C[C@@H](C)C(=O)[C@H](C)[C@@H](O)[C@]1(C)O` the Potency was “inactive”.

`Cc1cc(C)c(N=Nc2c(O)c(S(=O)(=O)O)cc3cc(S(=O)(=O)O)ccc23)cc1C` showed an activity, negative = inhibition of -5.6% [at 6.71 µM].

Compared with `C[N+]1(C)CCCC(OC(=O)C(O)(c2ccccc2)c2ccccc2)C1` (stereo not given), `COc1cc(C(=O)NCc2ccc(OCCN(C)C)cc2)cc(OC)c1OC` is lower in “activity, negative = inhibition” value: 15.2% [at 32.6 µM] for the first, -12.8% [at 32.6 µM] for the second.
